Data as given in PubChem BioAssay (NCI).
About 79,000 compounds went through this panel and 15% of them were active in at least one assay; those are over-represented in the sample as a whole. Active and inactive are the calls of the source. Cut-off read from the data, not from the text of the source: active = growth inhibition above about 70%; inactive = the rest.

Key:
[1] = NCI Yeast Anticancer Drug Screen. Data for the rad50 strain (AID 155);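 note: 0% = growth of vehicle-only cultures of the same strain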; details: S. cerevisiae rad50 strain growth inhibition; at 50.0 µM; hits give high values
Outline: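 Relative growth inhibition (compound vs vehicle) was measured in yeast with a defined repair-gene alteration.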

[2] = NCI Yeast Anticancer Drug Screen. Data for the mec2-1 strain (AID 157); details: S. cerevisiae mec2-1 strain, at 50.0 µM, hits give high values
Outline: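 Cells of the genetically defined mec2-1 yeast strain are incubated with test compound. Inhibition of growth is calculated against vehicle-treated controls.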

[3] = NCI Yeast Anticancer Drug Screen. Data for the mlh1 rad18 strain (AID 175); details: S. cerevisiae mlh1 rad18 strain growth inhibition; at 50.0 µM; hits give high values
Outline: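 Compound-treated yeast growth, normalised to vehicle controls. Strain bears defined DNA repair mutations.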

[4] = NCI Yeast Anticancer Drug Screen. Data for the sgs1 mgt1 strain (AID 161);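 note: 0% = growth of cultures given vehicle only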; details: S. cerevisiae sgs1 mgt1 strain, at 50.0 µM, hits give high values
Outline: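 Mutant yeast exposed to compound; growth scored against vehicle-only wells.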

[5] = NCI Yeast Anticancer Drug Screen. Data for the cln2 rad14 strain (AID 165);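 note: 0% = growth equal to vehicle treated cultures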; details: S. cerevisiae cln2 rad14 strain, at 50.0 µM, hits give high values
Outline: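 The screen exposed genetically defined yeast (cln2 rad14) to test compounds and scored growth inhibition relative to vehicle-treated controls.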

[6] = NCI Yeast Anticancer Drug Screen. Data for the bub3 strain (AID 167); details: S. cerevisiae bub3 mutant strain, at 50.0 µM, hits give high values
Outline: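 Screening used yeast with an engineered genetic alteration affecting cell cycle control. Compound-exposed cultures were compared with vehicle cultures, and reduced growth was taken as inhibition.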

Measured: growth inhibition

COc1ccccc1NC1=NCCS1
inactive: [1] 20.9% | [2] -12.9% | [3] 15.4%

O=C(CBr)OCS(=O)(=O)O
inactive: [1] -15.2% | [2] -31.6% | [3] -6.2%

CC1C2C=CC1C(c1c3ccc(=O)cc-3oc3cc(O)ccc13)C2C(=O)O (configuration not stated)
inactive: [1] -4.85% | [2] 2.15% | [3] 21.4%

O=C(CCN1CC=C(c2ccccc2)CC1)NCc1ccccc1
inactive: [1] 5% | [2] -6.8% | [3] 8.55%

O=C(CBr)OCCCS(=O)(=O)O
inactive: [1] -24.9% | [2] -34.4% | [3] -33.8%

Cc1ccc(-n2c(=S)[nH]c3ccccc3c2=O)cc1
inactive: [1] -8.7% | [2] -7.95% | [3] -20.9%

COc1ccc(C(=O)OC2CC3CCC(C2)N3)cc1OC (configuration not stated)
inactive: [1] 7.25% | [2] -19.8% | [3] 22.8%

CSC(=S)NNC(=O)c1cccc(S(=O)(=O)F)c1
inactive: [1] -2.95% | [2] -8.8% | [3] 50.7%

C[N+]1([O-])C2CCC1CC(OC(=O)C(O)c1ccccc1)C2 (configuration not stated)
inactive: [1] 1.45% | [2] -21.2% | [3] 3.4%

COc1cccc(N=C(N)N[N+](=O)[O-])c1
inactive: [1] -13.2% | [2] -32% | [3] -7.25%

CN1CCN(c2ccc(Cl)cc2)CC1
inactive: [1] -5.85% | [2] -17.6% | [3] 0.7%

NC(=NC1CCCCCCCCCCC1)N[N+](=O)[O-]
inactive: [1] 36.1% | [2] 9.6% | [3] 12.3%

O=C(/C=C/c1ccccc1)NCCc1cnc[nH]1
inactive: [1] 0.65% | [2] 1.55% | [3] 16.4%

Cc1cccc(-c2cc(Cl)c3cc(S(=O)(=O)F)ccc3n2)c1
inactive: [1] -1.1% | [2] -25.4% | [3] -33.4%

NC(=O)NNc1ccc([N+](=O)[O-])cc1[N+](=O)[O-]
inactive: [1] 12.1% | [2] -5.4% | [3] 14.8%

O=c1c2ccc(Cl)cc2[nH]c(=S)n1-c1ccc(Cl)cc1
inactive: [1] 10.1% | [2] -9.25% | [3] 11%

COC(=O)C1=C(O)C(C(=O)OC)C2/C(=[N+](/[O-])O)c3c(cc([N+](=O)[O-])cc3[N+](=O)[O-])C1C2[N+](=O)[O-] (configuration not stated)
inactive: [5] 66.3% | [6] 67.8%
active: [2] 81% | [4] 87.8%

CCCCCCCC(=O)[O][Pb]([CH2]C)([CH2]C)[CH2]C
inactive: [1] -7.8% | [4] 1.95% | [5] -1.5% | [6] 0% | [3] -21.3%

O=[As](O)(O)c1ccc(N=Nc2ccccc2)cc1
inactive: [1] -4.25% | [4] -6.05% | [5] -19.9% | [6] 5.75% | [3] -17.2%

CN1[C@@H](CC(=O)c2ccccc2)CCC[C@H]1CC(=O)c1ccccc1
inactive: [1] 21.2% | [4] 42.5% | [5] 37.3% | [6] 28.2% | [3] 1.25%

COC(=O)C1=CCCN(C)C1
inactive: [1] 0.15% | [4] 10.2% | [5] -0.4% | [6] 2.15% | [3] 3.7%

CC(O)CN(CCN(CC(C)O)CC(C)O)CC(C)O.[Cl-].[Zn+2] (configuration not stated)
inactive: [1] 14.9% | [4] 17.4% | [5] 10.7% | [6] 8.8% | [3] 6.1%

OC1C2CCC1C(N1CCOCC1)CC2 (configuration not stated)
inactive: [1] 0.25% | [4] 8.05% | [5] -7.15% | [6] 18.5% | [3] 5.5%

CCOP(=S)(Oc1ccccc1[N+](=O)[O-])c1ccccc1 (configuration not stated)
inactive: [1] 6.85% | [4] 12.6% | [5] 25.8% | [6] 18.9% | [3] 10.2%

CCOC(=O)COc1cc(Cl)c(S(=O)(=O)F)cc1Cl
active: [1] 98.8% | [4] 97.3% | [5] 93.1% | [6] 98.3% | [3] 98%

CC(=O)OC(C)(C)/C=C/C(=O)[C@](C)(O)[C@H]1[C@H](O)C[C@@]2(C)[C@@H]3CC=C4[C@@H](C[C@H](O)C(=O)C4(C)C)[C@]3(CO)C(=O)C[C@]12C
inactive: [1] 21.1% | [4] 15.3% | [5] -7.8% | [6] 18.6% | [3] 18.9%

CO[C@H]1C[C@H](O[C@H]2CC[C@@]3(C)[C@H](CC[C@@H]4[C@@H]3CC[C@]3(C)[C@@H](C5=CC(=O)OC5)CC[C@]43O)C2)O[C@H](C)[C@H]1O
inactive: [2] 5.95% | [4] 17.8% | [5] 23.1% | [6] 14.6%

CO[C@H]1C=CC2=CCN3CCC4=C(CC(=O)OC4)[C@]23C1
inactive: [1] -9.3% | [4] -3.6% | [5] 1.8% | [6] -21.9% | [3] -15.4%

COc1ccc2c(c1)C1(C)CCN(C)CC(C1)C2O (configuration not stated)
inactive: [1] 47.2% | [4] 15.6% | [5] 22.9% | [6] -1% | [3] 23.2%

O=C(O)C1CCCN1[N+](=O)[O-] (configuration not stated)
inactive: [1] -21.7% | [4] -5.15% | [5] -12.9% | [6] -5.55% | [3] -8.15%

NC(Cc1ccc(O)c(F)c1)C(=O)O (configuration not stated)
inactive: [1] -37.1% | [4] -41.2% | [5] -2.75% | [6] -51.9% | [3] -14.3%

O=C(OCC1CCCN2CCCCC12)c1ccncc1 (configuration not stated)
inactive: [1] 4.9% | [4] 48.4% | [5] 15.4% | [6] 34.3% | [3] 2.35%

COc1cc(C2c3cc4c(cc3C(O)[C@H]3COC(=O)[C@@H]23)OCO4)cc(OC)c1O (some centres not stated)
inactive: [1] -36.4% | [4] -28.8% | [5] 16.6% | [6] 6.55% | [3] -7.9%

CS(=N)(=O)CCC(N)P(=O)(O)O (configuration not stated)
inactive: [1] -29.8% | [4] 6.85% | [5] 13.9% | [6] -50.5% | [3] -27.9%

O=N[O-].[Co].[NH-]CC[NH-].[NH-]CC[NH-].[NH2-]
inactive: [1] 5.35% | [4] -6.25% | [5] 4.95% | [6] 4.85% | [3] -2.4%

CC/C=C/C1(C(C)C)C(=O)NC(=O)NC1=O (tested in a mixture with another compound)
inactive: [1] 14.9% | [4] 5.15% | [5] -27.4% | [6] 0.3% | [3] 13.7%

[C-]#[O+].[C-]#[O+].[C-]#[O+].[W].c1ccc([PH+](CC[PH+](c2ccccc2)c2ccccc2)CC[PH+](c2ccccc2)c2ccccc2)cc1
inactive: [1] 0.6% | [4] -1.8% | [5] 3.45% | [6] 3.85% | [3] 2.6%

O=C(C/C(=N/O)C(=O)NC1=C(Cl)C(=O)c2ccccc2C1=O)CC(c1ccccc1)c1c(O)c2ccccc2oc1=O (configuration not stated)
inactive: [1] 39.5%
active: [4] 82.5% | [5] 76.8% | [6] 84.7% | [3] 87.6%

CC1NCCc2cc(O)c(O)cc21 (configuration not stated)
inactive: [1] 4.35% | [3] 40%

OC1[C@@H]2[C@@H](O)CCCN2C[C@@H](O)[C@H]1O (some centres not stated)
inactive: [1] -53.2% | [4] -31.9% | [5] -20.6% | [6] 1.05% | [3] -28.1%

O=C(O)C(Oc1nc(=S)[nH]c(=S)[nH]1)(c1ccc(Cl)cc1)c1ccc(Cl)cc1
inactive: [1] -1.5% | [4] -23.2% | [5] 0.55% | [6] -10.7% | [3] -8.8%

NC(Cc1ccc(O)c(O)c1)c1ccccc1 (configuration not stated)
inactive: [1] -12.1% | [5] -25.8% | [6] -7.75% | [3] -22.6%

Cc1ccc(O)cc1C
inactive: [1] 9.95% | [4] 26% | [5] 26.8% | [6] 3.75% | [3] 7.95%

[C-]#[O+].[C-]#[O+].[C-]#[O+].[C-]#[O+].[C-]#[O+].[C-]#[O+].[C-]#[O+].[C-]#[O+].[C-]#[O+].[CH2-]C.[Co].[Co].[Co]
inactive: [1] 25.6% | [4] 19.1% | [5] -2.3% | [6] 24.2% | [3] 33.8%

[C-]#[O+].[C-]#[O+].[C-]#[O+].[Mo].c1ccc(P(CC[PH+](CC[PH+](CC[PH+](c2ccccc2)c2ccccc2)c2ccccc2)c2ccccc2)c2ccccc2)cc1 (configuration not stated)
inactive: [1] 30.8% | [4] 43.4% | [5] 37.7% | [6] 32.5% | [3] 44.1%

ClC1CC2CC1C1CNCC21 (configuration not stated)
inactive: [1] -15.2% | [4] -4.05% | [5] -15.8% | [6] -1.05% | [3] -21%

O=C1/C(=C\c2ccc([N+](=O)[O-])cc2)N2CCC1CC2
inactive: [1] -8.3% | [4] -3.65% | [5] -0.45% | [6] 1.75% | [3] 7.05%

CC(=O)[CH-]C(C)=O.F[P-](F)(F)(F)(F)F.[Co+3].[NH-]CC[NH-].[NH-]CC[NH-]
inactive: [1] -1.2% | [4] -12.2% | [5] -29.9% | [6] -4.35% | [3] -5.35%

COc1ccc2c(c1O)CN1CCc3cc4c(cc3C1C2)OCO4 (configuration not stated)
inactive: [1] 40.5% | [4] 28.6% | [5] 25.9% | [6] 43.2% | [3] 19.9%

CC1CC(O)C(=O)C(O[C@@H]2C[C@@H]3CC[C@@H]4[C@H](CC[C@]5(C)C(C6=CC(=O)OC6)CC[C@]45O)[C@@]3(C=O)C[C@H]2O)O1 (some centres not stated)
inactive: [1] 7.95% | [4] -8.1% | [5] -2.6% | [6] -12.8% | [3] -42.9%
